High-throughput results deposited in PubChem by several laboratories.
Neddylation inh – cullin neddylation inhibition; P61081+Q13564; TR-FRET cullin neddylation, biochemical; 0.58% of 360,000 active; AID 651699; inhibition, % at 25 µM; in the data active = inhibition above about 36%
TLR9-MyD88 block – TLR9-MyD88 interaction inhibition. CHO BLA complementation TLR9-MyD88, CCF4 FRET ratio. inhibition, % at 4.98 µM. 0.21% of 340,000 active. AID 504734;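 active = inhibition above the mean over all tested compounds plus 3 SD, cut at about 21% in these data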;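 also: 0% = DMSO only wells and 100% = clavulanate BLA inhibitor control wells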
TLR4 MyD88 comp – inhibitors of human TLR4-MyD88 binding; O00206+Q99836; HeLa CL3-4 TLR4/MyD88 BLA complementation, FRET ratio; inhibition, % at 8.4 µM; 0.18% of 200,000 active; in the data active = inhibition above about 25%;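 also: 0% = vehicle and 100% = reference inhibitor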
NPR2 activator – GC-B (human) receptor activation. 0.11% of 370,000 active. HEK293-GC-B cells, CNP EC30, cGMP TR-FRET; 0% at EC30 CNP, 100% saturating CNP. activation, % at 10 µM. P20594;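 active = activation at 10 µM reaching about 35% in either raw or pattern-adjusted values, limit read from the data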
NPR1 activator – GC-A (human) enzyme activation. 0.14% of 370,000 active. activation, % at 10 µM. P16066. HEK293 GC-A cells, cGMP TR-FRET, EC30 ANP; 0% at EC30 ANP, 100% saturating ANP. AID 1671463; in the data active = activation above about 40%
NOD2-RIPK2 inh – NOD2-RIPK2 protein interaction inhibition | O43353 | CHO BLA complementation NOD2-RIPK2, CCF4 ratio | inhibition, % at 4.98 µM | 0.38% of 360,000 active; in the data active = inhibition above about 21%;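 also: 0% = vehicle only and 100% = reference blocker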
Active calls of the source: *; i = inactive; nt = not tested or not shown; ! = a repeat was not active. In the library only some 1.2% were active in any assay of this set; here they are far more common.

SMILES	Neddylation inh	TLR9-MyD88 block	TLR4 MyD88 comp	NPR2 activator	NPR1 activator	NOD2-RIPK2 inh
C#CCOCCOCCOCCNc1nc(N2CCN(C(=O)CCCCCCCCCCNC(=O)[C@H]([C@@H](C)CC)n3cc(CCCCCN)nn3)CC2)nc(N2CCN(C(=O)CCCCCCCCCCNC(=O)[C@@H]([C@H](C)O)n3cc(C)nn3)CC2)n1	-10	3	nt	nt	nt	37*
COc1ccccc1-c1cc(C(F)(F)F)nc(S(=O)(=O)CCCC(=O)Nc2cc(C)on2)n1	35	2	12	10	76*	-2
O=C(CSc1nnc2ccc(-c3ccc(F)cc3)nn12)NCC1CCCO1 (configuration not stated)	40*	-8	nt	-1	2	-6
Cc1cc(=O)oc2cc(NC(=O)C(C)N3C(=O)C4CCCCC4C3=O)ccc12 (configuration not stated)	73*	-1	nt	-4	0	-1
Fc1ccc2c(c1)C(c1ccc(N3CCOCC3)cc1)=NNC(c1cccs1)=N2	41*	1	8	nt	nt	-3
COc1ccc(CCN2CC(O)=C(c3nc4ccccc4c(=O)[nH]3)C2=N)cc1OC	38	1	-3	-2	70*	1
COc1cccc(C(C#N)NCCCNC(C#N)c2cccc(OC)c2OC)c1OC (configuration not stated)	6	-5	nt	2	0	-3
COc1cccc2cc(-c3nc(-c4cccs4)cs3)c(=O)oc12	46*	8	20	-5	9	3
COc1cccc(-n2c(SCC(=O)Nc3cc(C)on3)nc3c([nH]c4ccccc43)c2=O)c1	-11	9	-1	-3	80*	-4
O=C(Oc1cc2oc(=O)cc(-c3ccccc3)c2cc1Cl)C1CCCCC1	nt	17	20	-1	7	29*
Cc1ccc(/C=C2/SC(=S)N(c3ccc(S(=O)(=O)Nc4nccs4)cc3)C2=O)cc1	-5	8	nt	-2	-11	-13
CC(C)NC(=S)NNc1ncnc2sc3c(c12)CC(C)(C)OC3	17	nt	nt	38*	33	2
COc1ccc(COc2cc(-c3cccc(OC)c3)nc3ccc(NC(=O)c4cccnc4)cc23)cc1	33	-6	-6	57*	52*	2
C[C@@H]1CN(C(=O)OC(C)(C)C)CCN1c1ccc(Br)c(C#N)c1	nt	nt	nt	-7	2	nt
CCCS(=O)(=O)c1c(S(=O)(=O)CCC)c2ccc(C(N)=O)cn2c1C(=O)c1ccccc1	-5	5	nt	42*	35	-7
COc1ccc2cc3cc(C(=O)N4CCCCCC4)oc3nc2c1	63*	-2	nt	nt	nt	-11
CC(CCc1ccccc1)NC(=O)/C=C/c1ccccc1 (configuration not stated)	-11	5	9	-6	-1	-3
Cc1nc([N+](=O)[O-])c(Br)n1CC(=O)c1ccc(Cl)cc1	-32	-3	7	3	1	15
C#CCNC(=O)C[C@H]1C(=O)N(CCc2ccc(Cl)cc2)C2=CCCC[C@@]21C(=O)OCC	nt	nt	nt	0	1	nt
C/C(=N\NC(=O)COc1ccc([N+](=O)[O-])cc1)c1ccco1	-12	9	nt	7	0	4
O=C(NCCS(=O)(=O)N1CCN(c2ccccc2F)CC1)c1ccc(F)c(F)c1	8	1	nt	64*	0	-5
CCOc1ccc(C2C(C(=O)c3ccc(C)o3)=C(O)C(=O)N2c2nc(C)c(C(=O)OC)s2)cc1 (configuration not stated)	26	4	nt	-9	44*	-5
c1ccc2nc(-c3nc4ccccc4o3)ccc2c1	40*	-4	-12	-5	-3	-9
O=C(CCN1CCC2CCC(C2)C1)c1ccccc1 (configuration not stated)	4	1	nt	-6	53*	0
CCCc1cc(-n2ccnc2)n2c(nc3ccccc32)c1C#N	nt	3	1	2	3	-1
SMILES	Neddylation inh	TLR9-MyD88 block	TLR4 MyD88 comp	NPR2 activator	NPR1 activator	NOD2-RIPK2 inh
Cc1ccc(NS(=O)(=O)c2ccc(-c3cnc(C4CC4)o3)cc2)cc1	8	-9	nt	7	-7	2
COc1ccc(Nc2ncnc3c2c(C)c(C)n3CCCN(C)C)cc1	19	-5	nt	-1	-2	-15
O=[N+]([O-])c1cccc(-c2nc(-c3cccs3)c(-c3cccs3)[nH]2)c1	-39	-11	-9	-8	0	3
CC(=O)N1CCN(c2ccc(Nc3ncnc4c3oc3ccccc34)cc2)CC1	12	-11	-6	10	4	7
N#CCCN1CCN(C(=S)c2ccc(-c3cccc(Cl)c3)o2)CC1	-23	-13	-6	73*	21	-4
COC(=O)C1CN(Cc2cn(CCC3OCCO3)nn2)CCS(=O)(=O)N1Cc1ccc(OC)cc1 (configuration not stated)	nt	nt	nt	6	2	nt
Cc1nc(N2CCN(C(=O)c3ccc(Cl)cc3)CC2)c(C#N)c2c1COC(C)(C)C2	41*	-7	-8	0	-4	-3
NC(=O)c1c(N)[nH]c(C(=O)c2ccccc2)c1-c1ccccc1C(F)(F)F	nt	nt	nt	3	-4	nt
COC(=O)C1CN(C2CCCC2)CCS(=O)(=O)N1Cc1ccc(OC)cc1 (configuration not stated)	nt	nt	nt	1	-1	nt
N#CC1=C(N)Oc2cc(O)ccc2C1c1ccc(Br)s1 (configuration not stated)	-27	-1	nt	-6	75*	13
COC[C@@H]1CCCN1c1ccc2c(c1)O[C@@H]1CCN(C1)S2(=O)=O	nt	nt	nt	4	3	nt
CCOC(=O)CC(=O)CSc1ccc2nnc(-c3cccc(F)c3)n2n1	38	4	-6	5	0	-5
COc1ccccc1-c1cc2nc(C)c(CCC(=O)NC(C)CCc3ccco3)c(C)n2n1 (configuration not stated)	51*	6	-3	-6	2	5
O=S1(=O)c2ccc(N3CCN(Cc4ccccc4F)CC3)cc2Oc2ccccc2CN1Cc1cn(Cc2ccc(C(F)(F)F)cc2)nn1	nt	nt	nt	6	1	nt
Cc1ccccc1-n1nc2c(c1NC(=O)c1cc3ccccc3oc1=O)CS(=O)(=O)C2	nt	nt	5	38*	31	nt
Cc1cccc(/C=C2\Oc3cc(OS(C)(=O)=O)ccc3C2=O)c1	5	-8	5	-5	-4	-6
Oc1ccc(Cl)cc1CNc1cnc2ccccc2c1	30	-10	nt	-19	-32	5
O=C(NC1CCCC1)C(C1CC1)n1c(-c2cc3ccccc3[nH]2)nc2ccccc21 (configuration not stated)	nt	nt	nt	-5	-7	1
CNC(=S)N/N=C/c1c(C(=O)OC)cnn1-c1ccc(Cl)cc1	nt	nt	nt	3	5	nt
c1csc(CNc2ncnc3ccc(-c4ccc5c(c4)OCO5)cc23)c1	nt	3	nt	32*!	2	12
Cc1cc(S(=O)(=O)c2ccc([N+](=O)[O-])cn2)ccc1Br	-9	-4	nt	37*	20	-3
O=CNc1cc(-c2ccc(C(=O)NC3CC3)cc2)cn2c(-c3ccccc3)cnc12	9	nt	nt	23	4	-12
CN1C(=O)C(c2cn(C)c3ccccc23)(c2cn(C)c3ccccc23)c2cc(Br)ccc21	-232	nt	nt	-6	-18	-13
COc1ccc(C2C3=C(CC(C)(C)CC3=O)Nc3cc4c(cc32)OCO4)cc1 (configuration not stated)	nt	6	-3	4	7	-10
